Measured values: PubChem BioAssay AID1159580 (chemical genetic matrix, 2015)
Values joined by “and” are separate entries in the source; they are usually repeats but may differ in a detail not shown here. Equal entries are not always repeated. The campaign covered roughly 5,500 compounds. About 2,000 (36%) were called active. Not shown: some 18% with an inconclusive outcome. Rule as the data show it: active = normalized growth mostly below about 0.91 (no sharp cut-off); inconclusive = no clear call, values can overlap the other calls; inactive = mostly above about 0.92. The list shows a part of the results.

Experiment: chemical genetic growth profiling, strain panel (AID 1159580);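 also: tested at 20 µM; growth read once vehicle control cultures reached saturation at 30 °C; 1 = growth at the plate median or of vehicle wells; lower values mean less growth of the strain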
Conditions: growth OD

Measured: normalized growth

CC(=O)[C@@]1(O)CCC2C3C=C(Cl)C4=CC(=O)[C@@H]5CC5[C@]4(C)C3CC[C@@]21C (some centres not stated)
inactive: S. cerevisiae deletion strains, locus YAL013W, strain DEP1, hits give low values 1.02 | S. cerevisiae deletion strains, locus YBR021W, strain FUR4, hits give low values 0.996 | S. cerevisiae deletion strains, locus YBR229C, strain ROT2, hits give low values 1.01 | S. cerevisiae deletion strains, locus YCL029C, strain bik1, hits give low values 1.02 | S. cerevisiae deletion strains, locus YDL035C, strain GPR1, hits give low values 1 | S. cerevisiae deletion strains, locus YDL074C, strain BRE1, hits give low values 0.991 | S. cerevisiae deletion strains, locus YDL101C, strain DUN1, hits give low values 1.01 | S. cerevisiae deletion strains, locus YDL134C, strain PPH21, hits give low values 1.01 | S. cerevisiae deletion strains, locus YDL185W, strain tfp1, hits give low values 1.01 | S. cerevisiae deletion strains, locus YDL192W, strain arf1, hits give low values 0.998 | S. cerevisiae deletion strains, locus YDR101C, strain arx1, hits give low values 1.01 | S. cerevisiae deletion strains, locus YDR150W, strain NUM1, hits give low values 1.02 | S. cerevisiae deletion strains, locus YDR162C, strain NBP2, hits give low values 1 | S. cerevisiae deletion strains, locus YDR318W, strain mcm21, hits give low values 1 | S. cerevisiae deletion strains, locus YDR388W, hits give low values 1.01 | S. cerevisiae deletion strains, locus YDR502C, strain sam2, hits give low values 1.01 | S. cerevisiae deletion strains, locus YEL061C, strain CIN8, hits give low values 1.01 | S. cerevisiae deletion strains, locus YER110C, hits give low values 1.02 | S. cerevisiae deletion strains, locus YER155C, strain BEM2, hits give low values 0.998 | S. cerevisiae deletion strains, locus YER167W, strain BCK2, hits give low values 0.988 | S. cerevisiae deletion strains, locus YGL078C, strain dbp3, hits give low values 1 | S. cerevisiae deletion strains, locus YGL086W, strain mad1, hits give low values 1.01 | S. cerevisiae deletion strains, locus YGL248W, strain PDE1, hits give low values 1 | S. cerevisiae deletion strains, locus YGR078C, strain PAC10, hits give low values 0.999 | S. cerevisiae deletion strains, locus YGR135W, strain pre9, hits give low values 1.01 | S. cerevisiae deletion strains, locus YGR229C, strain SMI1, hits give low values 1.01 | S. cerevisiae deletion strains, locus YGR252W, strain gcn5, hits give low values 0.952 | S. cerevisiae deletion strains, locus YHR030C, strain SLT2, hits give low values 1.01 and 1.03 | S. cerevisiae deletion strains, locus YHR079C, strain IRE1 (second series), hits give low values 1.02 | S. cerevisiae deletion strains, locus YHR079C, strain IRE1, hits give low values 1.05 | S. cerevisiae deletion strains, locus YHR094C, strain hxt1, hits give low values 1.01 | S. cerevisiae deletion strains, locus YHR129C, strain ARP1, hits give low values 1 | S. cerevisiae deletion strains, locus YHR200W, strain rpn10, hits give low values 1.02 | S. cerevisiae deletion strains, locus YIL066C, strain RNR3, hits give low values 1.01 | S. cerevisiae deletion strains, locus YIL073C, strain SPO22, hits give low values 1.01 | S. cerevisiae deletion strains, locus YIL125W, strain kgd1, hits give low values 1.01 | S. cerevisiae deletion strains, locus YIR030C, strain dcg1, hits give low values 1.02 | S. cerevisiae deletion strains, locus YJL095W, strain BCK1, hits give low values 1.02 and 1.03 | S. cerevisiae deletion strains, locus YJL134W, strain LCB3, hits give low values 1.01 | S. cerevisiae deletion strains, locus YJL168C, strain set2, hits give low values 1.01 | S. cerevisiae deletion strains, locus YJL187C, strain SWE1 (second series), hits give low values 1.02 | S. cerevisiae deletion strains, locus YJR043C, strain POL32, hits give low values 1 | S. cerevisiae deletion strains, locus YJR066W, strain TOR1, hits give low values 0.95 | S. cerevisiae deletion strains, locus YJR075W, strain HOC1, hits give low values 1.03 | S. cerevisiae deletion strains, locus YKL009W, strain mrt4, hits give low values 0.999 | S. cerevisiae deletion strains, locus YKL068W, hits give low values 1.01 | S. cerevisiae deletion strains, locus YKL085W, strain MDH1 (second series), hits give low values 0.999 | S. cerevisiae deletion strains, locus YKL085W, strain MDH1, hits give low values 0.999 | S. cerevisiae deletion strains, locus YKL190W, strain CNB1, hits give low values 1.01 | S. cerevisiae deletion strains, locus YKR001C, strain vps1, hits give low values 0.995 | S. cerevisiae deletion strains, locus YLR039C, strain RIC1, hits give low values 0.984 | S. cerevisiae deletion strains, locus YLR058C, strain SHM2, hits give low values 1.01 | S. cerevisiae deletion strains, locus YLR102C, strain apc9, hits give low values 1.01 | S. cerevisiae deletion strains, locus YLR113W, strain HOG1, hits give low values 0.974 | S. cerevisiae deletion strains, locus YLR262C, strain YPT6, hits give low values 1 | S. cerevisiae deletion strains, locus YLR268W, strain sec22, hits give low values 1.02 | S. cerevisiae deletion strains, locus YLR330W, strain CHS5, hits give low values 1.01 | S. cerevisiae deletion strains, locus YLR342W, strain FKS1 (second series), hits give low values 1.01 | S. cerevisiae deletion strains, locus YLR371W, strain rom2, hits give low values 1.02 | S. cerevisiae deletion strains, locus YLR418C, strain cdc73, hits give low values 0.993 | S. cerevisiae deletion strains, locus YML016C, strain PPZ1, hits give low values 1.02 | S. cerevisiae deletion strains, locus YML032C, strain rad52, hits give low values 1.02 | S. cerevisiae deletion strains, locus YML124C, strain tub3, hits give low values 1.01 | S. cerevisiae deletion strains, locus YMR078C, strain ctf18, hits give low values 1 | S. cerevisiae deletion strains, locus YMR223W, strain ubp8, hits give low values 1.01 | S. cerevisiae deletion strains, locus YMR263W, strain SAP30, hits give low values 1.02 | S. cerevisiae deletion strains, locus YMR307W, strain GAS1, hits give low values 0.943 | S. cerevisiae deletion strains, locus YNL067W, strain RPL9B, hits give low values 1.02 | S. cerevisiae deletion strains, locus YNL128W, strain TEP1, hits give low values 1.03 | S. cerevisiae deletion strains, locus YNL153C, strain GIM3, hits give low values 1.01 | S. cerevisiae deletion strains, locus YNL183C, strain NPR1, hits give low values 0.958 | S. cerevisiae deletion strains, locus YNL233W, strain BNI4, hits give low values 0.987 | S. cerevisiae deletion strains, locus YNL250W, strain rad50, hits give low values 1.01 | S. cerevisiae deletion strains, locus YNL271C, strain bni1, hits give low values 1.01 | S. cerevisiae deletion strains, locus YNL298W, strain CLA4, hits give low values 1.01 | S. cerevisiae deletion strains, locus YNL307C, strain MCK1, hits give low values 1 | S. cerevisiae deletion strains, locus YNL322C, strain KRE1, hits give low values 1.01 | S. cerevisiae deletion strains, locus YNR052C, strain pop2, hits give low values 1.01 | S. cerevisiae deletion strains, locus YOL006C, strain TOP1, hits give low values 1.02 | S. cerevisiae deletion strains, locus YOL012C, strain htz1 1.53 | S. cerevisiae deletion strains, locus YOL147C, strain pex11, hits give low values 1 | S. cerevisiae deletion strains, locus YOR061W, strain CKA2, hits give low values 1.01 | S. cerevisiae deletion strains, locus YOR069W, strain VPS5, hits give low values 1.01 | S. cerevisiae deletion strains, locus YOR136W, strain idh2, hits give low values 1 | S. cerevisiae deletion strains, locus YOR144C, strain elg1, hits give low values 1 | S. cerevisiae deletion strains, locus YOR184W, strain ser1, hits give low values 1 | S. cerevisiae deletion strains, locus YOR231W, strain MKK1, hits give low values 1.01 | S. cerevisiae deletion strains, locus YOR316C, strain cot1, hits give low values 1.01 | S. cerevisiae deletion strains, locus YPL055C, strain LGE1, hits give low values 1.01 | S. cerevisiae deletion strains, locus YPL241C, strain CIN2, hits give low values 1.01 | S. cerevisiae deletion strains, locus YPL256C, strain CLN2, hits give low values 1.04 | S. cerevisiae deletion strains, locus YPR119W, strain clb2, hits give low values 1 | S. cerevisiae deletion strains, locus YPR141C, strain kar3, hits give low values 0.998 | S. cerevisiae deletion strains, locus YPR163C, strain tif3, hits give low values 1.01 | S. cerevisiae deletion strains, locus YPR167C, strain met16, hits give low values 1.01 | S. cerevisiae deletion strains, strain wtn01, hits give low values 1.02 | S. cerevisiae strains, strain wild type, hits give low values 1
